Source: the supplement of paper PMC11219838
Unmarked numbers belong to inactive results.

Assays:
[1] = test system: Caenorhabditis elegans dauer (daf-2(e1370)); assay: proportion of mobile C. elegans dauer larvae relative to DMSO control (fraction of DMSO control); higher = more viable, less nematicidal, active = 0.63 or less; extreme values may be limits of the assay; conditions: 60 µM; 5 days; temperature: 20 °C
Procedure, shortened: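 Compound was added by pinning to 60 µM final, giving 0.6% v/v DMSO, in 96-well plates containing about 20 C. elegans dauers per well in liquid NGM. These dauers came from synchronized larvae held on MYOB plates with E. coli OP50 for 48 h at 25 °C. Plates were sealed and shaken at 200 rpm at 20 °C for 5 days. Under a dissection microscope, the proportion of mobile worms was scored relative to DMSO wells, and two biological replicates were averaged.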

Ditylenchus dipsaci = assay: proportion of mobile D. dipsaci (mixed stage) relative to DMSO control (fraction of DMSO control); higher = more viable, less nematicidal, active = 0.86 or less; extreme values may be limits of the assay; conditions: 60 µM; 5 days; temperature: 20 °C
Procedure, shortened: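 Ditylenchus dipsaci nematodes were cultured on pea plants in Gamborg B-5 agar, then extracted into water through a filter funnel, and roughly 20 worms in distilled water were placed in each well of a 96-well plate. Compound was pinned in to a final concentration of 60 µM (0.6% v/v DMSO), and the sealed plates were shaken at 200 rpm for 5 days at 20 °C. Mobile worms were counted under the microscope after 2 µL of 1 M NaOH was added. Mobility is given relative to DMSO controls as the mean of two biological replicates.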

SMILES	proportion of mobile C. elegans dauer larvae [1]	proportion of mobile D. dipsaci (Ditylenchus dipsaci)
CCn1c(C)cc(C(=O)CSc2nnc(-c3ccccc3)o2)c1C	1	1
CC(Sc1nnc(-c2ccc(C(C)(C)C)cc2)o1)C(=O)Nc1nccs1 (centres undefined)	1	1
COc1cccc(-c2noc(COc3cccc(C)c3)n2)c1	1	1
Brc1ccc(-c2nc(-c3ccc4c(c3)OCO4)no2)cc1	1	1
Clc1ccc(-c2noc(-c3ccccc3Br)n2)cc1	1	1
Brc1ccc(-c2nc(-c3cccnc3)no2)cc1	0.552 (active)	1
Cc1csc(NC(=O)CSc2nnc(-c3cccc(Cl)c3)o2)n1	1	1
COc1ccc(-c2nnc(SCC(=O)N(C)c3ccccc3)o2)cc1	1	1
Cc1c(C)n(C(=O)CSc2nnc(-c3ccccc3)o2)c2ccccc12	1	1
Clc1ccc(OCc2nc(-c3ccccc3)no2)c(Br)c1	1	1
Clc1ccc(-c2nnc(SCc3ccccc3)o2)cc1	1	1
Cc1cc(OCc2nc(-c3cccnc3)no2)c(C)cc1Br	1	1
CC(C)(C)NC(=O)c1ccccc1-c1nc(-c2ccccc2)no1	1	1
CNC(=O)c1ccccc1-c1nc(-c2ccc(F)cc2)no1	1	1
CCn1cc(C(=O)CSc2nnc(-c3ccccc3)o2)c2ccccc21	1	1
Fc1ccc(OCc2nc(-c3ccc(Cl)cc3)no2)cc1	1	1
COc1ccc(CCC(=O)Nc2ccc(-c3noc(COc4ccccc4C)n3)cc2)cc1	1	1
Cc1ccc(-c2noc(COc3cc(C)cc(C)c3)n2)cc1	1	1
Cc1ccc(C(=O)Nc2ccccc2-c2nc(-c3ccncc3)no2)cc1C	1	1

SMILES	proportion of mobile C. elegans dauer larvae [1]	proportion of mobile D. dipsaci (Ditylenchus dipsaci)
CCn1c(SCc2nnc(-c3ccccc3)o2)nnc1-c1ccco1	1	1
CCOc1ccccc1-c1nc(-c2ccc(F)cc2)no1	1	1
c1ccc(-c2noc(COc3ccc4c(c3)CCCC4)n2)cc1	1	1
O=C(Nc1ccccc1-c1nc(-c2cccnc2)no1)c1ccc(Cl)cc1	1	1
CCOc1ccccc1NC(=O)CSc1nnc(-c2ccco2)o1	1	1
Cc1ccc(-c2nnc(SCc3ccc(Br)cc3)o2)cc1	1	1
COc1ccc(Br)cc1-c1noc(-c2ccncc2)n1	1	1
Cc1cnc(NC(=O)CSc2nnc(-c3cccc(Cl)c3)o2)s1	1	0.9
CC(=O)Nc1ccc(-c2nnc(SCc3ccccc3)o2)cc1	1	1
Cc1ccc(-c2nc(-c3ccccc3)no2)cc1Cl	1	1
Ic1ccc(OCc2nc(-c3ccncc3)no2)cc1	1	1
O=C(CSc1nnc(-c2ccco2)o1)Nc1cccc(C(F)(F)F)c1	1	1
Cc1cccc(-c2noc(COc3ccccc3Cl)n2)c1	1	1
Fc1ccc(-c2noc(-c3ccc(Cl)cc3)n2)cc1	1	1
CC(C)(C)C(=O)CSc1nnc(-c2ccc(Cl)cc2Cl)o1	1	1
COc1ccc(-c2nnc(SCC(=O)c3ccc(C)o3)o2)cc1	1	1
Cc1ccc(NC(=O)CSc2nnc(-c3ccccc3)o2)c(C)c1	1	1
Cc1cccc(OCc2nc(-c3ccccc3Cl)no2)c1	1	1
